Measurements published in PubChem BioAssay AID1159580 (chemical genetic matrix, 2015).
Several values for one entry are separate records, joined by “and”; a condition that tells them apart may be missing. Equal entries are not always repeated. About 2,000 (36%) of roughly 5,500 compounds were called active. Inconclusive results (about 18%) are left out. Cut-off read from the data, not from the text of the source: active = normalized growth mostly below about 0.91 (no sharp cut-off); inconclusive = no clear call, values can overlap the other calls; inactive = mostly above about 0.92. Some of the results follow.

Assay: chemical genetic growth profiling, strain panel (AID 1159580);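 note: tested at 20 µM; growth read once vehicle control cultures reached saturation at 30 °C; 1 = growth at the plate median or of vehicle wells; lower values mean less growth of the strain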
Settings: S. cerevisiae deletion strains, growth OD

Measured: normalized growth

CCCC(C)C1(CC)C(=O)NC(=O)NC1=O (configuration not stated)
inactive: locus YAL013W, strain DEP1, hits give low values 1.01 | locus YAL021C, strain ccr4, hits give low values 0.996 | locus YAL026C, strain drs2, hits give low values 1 | locus YAL030W, strain snc1, hits give low values 1 | locus YBL061C, strain skt5, hits give low values 1 | locus YBR009C, strain hhf1, hits give low values 1.01 | locus YBR021W, strain FUR4, hits give low values 1 | locus YBR023C, strain chs3, hits give low values 1 | locus YBR171W, strain sec66, hits give low values 1 | locus YBR229C, strain ROT2, hits give low values 1.01 | locus YBR231C, strain swc5, hits give low values 0.994 | locus YBR279W, strain paf1, hits give low values 1 | locus YCL011C, strain gbp2, hits give low values 1 | locus YCL016C, strain dcc1, hits give low values 0.999 | locus YCL029C, strain bik1, hits give low values 1.03 | locus YCL061C, strain MRC1, hits give low values 1 | locus YCL069W, strain vba3, hits give low values 0.998 | locus YCR088W, strain abp1, hits give low values 0.996 | locus YDL005C, strain med2, hits give low values 0.992 | locus YDL035C, strain GPR1, hits give low values 1.03 | locus YDL040C, strain nat1, hits give low values 1 | locus YDL074C, strain BRE1, hits give low values 1.03 | locus YDL101C, strain DUN1, hits give low values 1.02 | locus YDL134C, strain PPH21, hits give low values 1.02 | locus YDL185W, strain tfp1, hits give low values 1.02 | locus YDL192W, strain arf1, hits give low values 1.02 | locus YDR001C, strain nth1, hits give low values 0.998 | locus YDR069C, strain doa4, hits give low values 1 | locus YDR101C, strain arx1, hits give low values 1.01 | locus YDR137W, strain rgp1, hits give low values 1.03 | locus YDR150W, strain NUM1, hits give low values 1.02 | locus YDR159W, strain sac3, hits give low values 0.995 | locus YDR162C, strain NBP2, hits give low values 1.03 | locus YDR195W, strain ref2 0.982 | locus YDR297W, strain sur2, hits give low values 1 | locus YDR318W, strain mcm21, hits give low values 1.03 | locus YDR334W, strain swr1, hits give low values 1.01 | locus YDR335W, strain msn5, hits give low values 1 | locus YDR388W, hits give low values 1.01 | locus YDR392W, strain spt3, hits give low values 1.02 | locus YDR502C, strain sam2, hits give low values 1.02 | locus YEL003W, strain gim4, hits give low values 1.01 | locus YEL037C, strain rad23, hits give low values 0.992 | locus YEL061C, strain CIN8 (second series), hits give low values 1 | locus YEL061C, strain CIN8, hits give low values 1.01 | locus YER015W, strain faa2, hits give low values 1 | locus YER016W, strain bim1, hits give low values 1.03 | locus YER110C, hits give low values 1.01 | locus YER111C, strain swi4, hits give low values 0.988 | locus YER155C, strain BEM2 (second series), hits give low values 0.999 | locus YER155C, strain BEM2, hits give low values 1.01 | locus YER167W, strain BCK2, hits give low values 1.03 | locus YFR010W, strain ubp6, hits give low values 1.01 | locus YGL078C, strain dbp3, hits give low values 1.01 | locus YGL086W, strain mad1, hits give low values 1.02 | locus YGL167C, strain pmr1, hits give low values 1 | locus YGL173C, strain kem1, hits give low values 0.993 | locus YGL227W, strain vid30, hits give low values 0.99 | locus YGL240W, strain doc1, hits give low values 0.989 | locus YGL248W, strain PDE1, hits give low values 1.01 | locus YGL253W, strain hxk2, hits give low values 1 | locus YGR078C, strain PAC10, hits give low values 1.02 | locus YGR135W, strain pre9, hits give low values 1 | locus YGR229C, strain SMI1, hits give low values 1.02 | locus YGR252W, strain gcn5, hits give low values 1.05 | locus YHR013C, strain ard1, hits give low values 0.978 | locus YHR027C, strain rpn1, hits give low values 1 | locus YHR030C, strain SLT2, hits give low values 1.01 and 0.987 | locus YHR079C, strain IRE1 (second series), hits give low values 1.02 | locus YHR079C, strain IRE1, hits give low values 0.979 | locus YHR094C, strain hxt1, hits give low values 1.01 | locus YHR129C, strain ARP1, hits give low values 1 | locus YHR142W, strain chs7, hits give low values 1 | locus YHR200W, strain rpn10, hits give low values 1.02 | locus YIL066C, strain RNR3, hits give low values 1.01 | locus YIL073C, strain SPO22, hits give low values 1.08 | locus YIL125W, strain kgd1, hits give low values 1.02 | locus YIR030C, strain dcg1, hits give low values 1.02 | locus YJL092W, strain hpr5, hits give low values 0.995 | locus YJL095W, strain BCK1 (second series), hits give low values 1 | locus YJL095W, strain BCK1, hits give low values 1.02 and 0.993 | locus YJL115W, strain asf1, hits give low values 0.999 | locus YJL129C, strain trk1, hits give low values 1.02 | locus YJL134W, strain LCB3, hits give low values 1.01 | locus YJL154C, strain vps35, hits give low values 1 | locus YJL164C, strain tpk1, hits give low values 1.01 | locus YJL166W, strain qcr8, hits give low values 1 | locus YJL168C, strain set2, hits give low values 1.03 | locus YJL187C, strain SWE1 (second series), hits give low values 1.01 | locus YJL187C, strain SWE1, hits give low values 0.999 | locus YJR043C, strain POL32, hits give low values 1.05 | locus YJR066W, strain TOR1, hits give low values 0.954
